LmPK inhibitor – qHTS Assay for Inhibitors of Leishmania Mexicana Pyruvate Kinase (LmPK) | Q27686 | purified LmPK, Kinase-Glo ATP luminescence, 1 h | Potency, µM (top dose mostly 57.5 µM), without a hit: at the highest dose activity change, negative = inhibition, usual class: inhibitors | 290,000 tested, 0.37% active | AID 1721, 2009; also: potency is read from the fitted curve at half-maximal effect
Target sequence (Q27686 whole entry, looked up): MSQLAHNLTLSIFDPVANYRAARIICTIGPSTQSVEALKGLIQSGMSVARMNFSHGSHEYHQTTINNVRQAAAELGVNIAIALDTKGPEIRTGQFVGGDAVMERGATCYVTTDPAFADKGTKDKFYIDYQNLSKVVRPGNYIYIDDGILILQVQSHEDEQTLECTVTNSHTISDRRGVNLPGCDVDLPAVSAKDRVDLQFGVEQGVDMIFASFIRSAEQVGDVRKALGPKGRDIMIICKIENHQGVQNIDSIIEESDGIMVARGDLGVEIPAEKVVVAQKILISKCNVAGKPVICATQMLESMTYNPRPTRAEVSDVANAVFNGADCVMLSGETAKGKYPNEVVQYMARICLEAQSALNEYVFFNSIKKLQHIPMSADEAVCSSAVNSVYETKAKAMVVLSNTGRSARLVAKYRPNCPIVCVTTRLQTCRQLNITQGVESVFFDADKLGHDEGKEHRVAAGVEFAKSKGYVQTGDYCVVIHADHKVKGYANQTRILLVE
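Purified LmPK (0.1 nM) converted ADP (0.1 mM) to ATP with PEP (0.5 mM) in imidazole buffer pH 7.2 with KCl and MgCl2, 1 h at room temperature. ATP was read by Kinase-Glo luminescence; data normalized to uninhibited and no-enzyme controls.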
VACV mCherry inh – qHTS for Stage-Specific Inhibitors of Vaccinia Orthopoxvirus: mCherry Reporter Primary qHTS. Vaccinia virus mCherry reporter infection, fluorescence. Potency, µM (series often up to 36.5 µM), without a hit: at the top dose activity change, negative = inhibition, actives largely listed as inhibitors. 310,000 tested, 0.63% active. AID 720579, 2013; calls by dose curve; tested in A549 cells; also: potency is read from the fitted curve at half-maximal effect; nearly all actives have a fitted effect of over 35% in size
Tb PYK inh – qHTS of Trypanosoma Brucei Inhibitors; pyruvate kinase (Trypanosoma brucei), Q57TT1; TbPYK enzyme, Kinase-Glo Plus ATP luminescence, 45 min; Potency, µM (series often up to 76.8 µM), inactives show top-dose activity, negative = inhibition, most hits filed as inhibitors; 410,000 tested, 0.12% active; AID 624173, 2012; also: potency is read from the fitted curve at half-maximal effect; nearly all actives have a fitted effect of over 50% in size
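Screened from lowest to highest concentration, compounds were pinned into TbPYK/substrate mixtures, and ADP (130 uM final) was added. Plates sat at room temperature for 45 min prior to Kinase-Glo Plus detection by luminescence.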
VACV Venus inh – qHTS for Stage-Specific Inhibitors of Vaccinia Orthopoxvirus: Venus Reporter Primary qHTS; Vaccinia virus Venus reporter expression, fluorescence; Potency, µM (titrated, usually from 36.5 µM), inactives show at the highest dose activity change, negative = inhibition, actives largely listed as inhibitors; 330,000 tested, 0.46% active; calls by dose curve; tested in A549 cells; also: potency is read from the fitted curve at half-maximal effect; nearly all actives have a fitted effect of over 30% in size
HCMV inh – qHTS Assay for inhibitors of the human cytomegalovirus (HCMV) | HFF cells, HCMV-luciferase reporter, 72 h; active compounds read low | activity change, negative = inhibition, % at 57.5 µM | 410,000 tested, 4.5% active; in the data active = activity change below about -60%; inconclusive = no clear call, values can overlap the other calls; inactive = above about -39%
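HFF cells seeded 16 h at 37C, treated with compounds, infected with luciferase-reporter HCMV at MOI 1 PFU/cell; luciferase read at 72 h post infection, normalized to buffer-only and Salinomycin controls.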
The depositor's hits bear a star; i = inactive; ? = inconclusive; . = not tested or not shown; ! = repeats disagree; [ ] = another dose, or the depositor's remark. Shown are actives, neighbours in structure and some others; about 5% of the full set was active somewhere. Unless noted, calls follow the shape of the dose curve; as a rule, active = well fitted curve in the direction sought with a large enough effect; inconclusive = small, poorly fitted or top-dose-only effect, or another doubt; inactive = no such curve, though single readings can be large; an effect the other way counts as inactive or inconclusive. % is scaled to controls: 0 for no effect and ±100 for the full control effect.

SMILES	LmPK inhibitor	VACV mCherry inh	Tb PYK inh	VACV Venus inh	HCMV inh
Cc1ccc(N/C=C/C(=O)c2cccs2)cc1	16µM*	.	-18%	.	13
COc1ccc(NC(=O)c2ccccc2SCc2ccccc2)cc1	.	?	9%	-10%	-106*
O=C(Nc1ccc(N2CCCCC2)cc1)c1cncc(Br)c1	-19%	-24%	-3%	-16%	21
O=C(NCc1ccccn1)C1CC(c2ccccc2Cl)=NO1 (stereo not given)	-4%	-9%	-2%	-12%	-36
COc1ccccc1/C=C/C(=O)c1ccc(NC(C)=O)cc1	-1%	?	-3%	?	-102*
CCC(OC(=O)c1nsc(Cl)c1Cl)C(=O)NCCOC (stereo not given)	0%	.	6%	.	-22
CSc1ccc(NC(=O)Nc2cccn(Cc3ccccc3)c2=O)cc1	-4%	-22%	-1%	?	-84*
O=[N+]([O-])c1ccc(-n2nnnc2-c2ccccc2)c([N+](=O)[O-])c1	0%	?	-6%	?	-98*
Cc1ccccc1C(=O)Nc1cc(-c2cc(C(C)(C)C)oc2C)nn1C	1%	-2%[7.34 µM]	-2%	-14%[7.34 µM]	-63*
Cc1ccnc(NS(=O)(=O)c2cc(-c3cc(C)no3)ccc2C(C)C)c1	5%	.	-5%	.	-6
CN(C)c1ccc(/C=N/NC(=O)C(=O)/C=C2\NC3(CCCC3)Cc3ccccc32)cc1	6%	i	3%	-14%	-63*
Cc1cc(Nc2cccc(Br)c2)c2ccccc2n1	.	?	1%	?	-71*
c1ccc2nc3c(ccc4ccccc43)cc2c1	.	-9%	-20%	-12%	21
C[C@@H](C(=O)NC1CCN(Cc2ccccc2)CC1)N1C(=O)N2CCc3c([nH]c4ccccc34)[C@@]2(C)C1=O	-1%	-21%	-6%	-21%	-13
O=C(NC1CCCC1)C(c1ccccn1)N(C(=O)c1csnn1)c1ccccc1Cl (stereo not given)	2%	-10%	-5%	-10%	-66*
CCc1nnc(NC(=O)c2ccc(S(=O)(=O)N(C)c3ccccc3)cc2)o1	-1%[11.5 µM]	.	-8%	.	-75*
C=C1C(=O)O[C@@H]2C[C@@H](C)[C@@H]3C=CC(=O)[C@@]3(C)[C@@H](O)[C@H]12	-3%	?	4%	10µM*!	-100*
CN(C)C=Nc1c(C(=O)c2ccccc2)sc2nccc(N(C)C)c12	-9%	i	6%	-15%	-75*
Cc1nn(-c2ccccc2Cl)c(Cl)c1/C=N/Nc1nc2ccccc2s1	3%	-12%	2%	5%	-94*
CCOc1cccc2cc(-c3cn4c(n3)sc3ccccc34)c(=O)oc12	.	-10%	3%	-11%	145
Cc1ccc(-c2nnc(Nc3cccc(O)c3)c3ccccc23)cc1S(=O)(=O)N1CCCCC1	.	?	0%	?	-74*
O=Cc1cn(Cc2ccccc2F)c2ccccc12	-5%	?	5%	-8%	-92*
CCC1=NC(c2ccc(OC)c(OC)c2)N(O)C1(C)C (stereo not given)	2%	.	-1%	.	-2
COc1cc(-c2noc(-c3cc(C(C)C)[nH]n3)n2)cc(OC)c1OC	.	-9%	1%	-11%	-16
CCCC1(CCC)C(=O)NC(=NCc2ccccc2)NC1=O	1%	?	-13%	16µM*	-30
SMILES	LmPK inhibitor	VACV mCherry inh	Tb PYK inh	VACV Venus inh	HCMV inh
O=S(=O)(Nc1cccnc1Cl)c1ccc(F)cc1	6%	-11%	-5%	-2%	-2
O=C(Nc1ccc(-n2cccc2)cc1)C1=COC2=NC(=O)N(Cc3ccccc3)CCN12	.	.	.	.	-87*
C=CCn1c(NC(=O)c2ccc(Br)o2)c(C(=O)OCC)sc1=S	6%	-4%	-29%	1%	-22
N#CC(Sc1ccccn1)c1ccc(Cl)cc1 (stereo not given)	17%	-14%	-17%	-25%	-25
Cc1cc(N2CCN(C)CC2)nc2ccc(NC(=O)Nc3ccc(Cl)cc3)cc12	.	-12%	5%	-6%	11
Clc1cccc(NC2=NCCS2)c1	.	?	-1%	-10%	-13
COc1ccc(CCN(C)Cc2cc(-c3cncnc3)ccc2O)cc1OC	.	-6%	.	1%	.
COc1cc(C(=O)Oc2ccccc2/C=N/NC(=O)c2ccc(C)cc2)cc(OC)c1OC	0%	.	2%	?	-99*
Cc1sc2nc(CN3CCN(c4ccc(O)cc4)CC3)[nH]c(=O)c2c1C	14µM*	.	-29%	.	-27
CC(C)NC(=O)Cn1cc(C(=O)C2CC2)c2ccccc21	-5%	.	7%	.	-61*
COc1ccc(OCCN2CCC(C(=O)NC(c3ccc(F)cc3)c3ccc4ccccc4n3)CC2)cc1 (stereo not given)	.	i	-7%	-5%	29
Cc1ccc(-c2nnn(CC(=O)Nc3ccc(S(=O)(=O)N4CCC(C)CC4)cc3)n2)cc1	5%	-10%	6%	-14%	-75*
Cc1ccc(CNC(=O)CC(C)S(=O)(=O)c2ccc3c(c2)NC(=O)CO3)cc1 (stereo not given)	-1%	i	1%	-13%	0
O=C(Nc1csc([N+](=O)[O-])c1)Nc1c(Cl)cccc1Cl	3%	.	-2%	.	-76*
O=C(N/N=C/c1ccc[nH]1)c1ccc(O)cc1	-6%	i	1%	-5%	-16
Cc1cc(C)[n+]2[nH]c(N)c(N=Nc3ccccc3)c2n1	-1%	i[7.34 µM]	-3%	8%[7.34 µM]	1
O=C(/C=C/c1ccccc1)c1c(O)n(CCc2ccccc2)c(=O)[nH]c1=O	2%	-3%	-12%	-3%	-4
CCOc1cc(NS(=O)(=O)c2ccccc2)c(OCC)cc1NC(=O)c1ccco1	2%	.	9%	.	-101*
CC1CCN(C(=S)NC(=O)c2ccco2)CC1	-9%	i	-9%	0%	-68*
CS(=O)(=O)N1CCC[C@@]2(CCN(C(=O)Nc3cccc(F)c3)C2)C1	.	.	6%	.	.
COc1ccc(OC)c(C2C=C(C34CC5CC(CC(C5)C3)C4)NC(=S)N2)c1 (stereo not given)	2%	-20%	-20%	-18%	?
CN(C(=O)CSc1nc2ccc(NC(=O)c3cccs3)cc2s1)c1ccccc1	.	i	-6%	-12%	-76*
CC(NC(=O)c1cc(COc2ccc3ncccc3c2)on1)c1ccc(F)cc1 (stereo not given)	5%	.	-2%	.	-85*

Source: PubChem BioAssay (National Center for Advancing Translational Sciences (NCATS))
